Screening data from PubChem.
An excerpt weighted towards active compounds, which were near 6% of everything screened.
D3 ag = D3 dopamine receptor (human) agonism; P35462; D3R DiscoveRx beta-arrestin cells, luminescence, 90 min; max activation, %; 0.58% of 410,000 active; in the data active = max activation above about 30%
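Cells at 1500/well, incubated overnight, then treated with pinned compounds (dopamine as control) for 90 min at 37 degrees C. DiscoveRx reagent added for 30 - 60 minutes at room temperature; luminescence read.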
D3 antag = blocks the human D3 dopamine receptor | P35462 | D3R cells, DiscoveRx beta-arrestin luminescence, antagonist mode; active compounds read low | max response, negative = inhibition, % | 2.5% of 360,000 active | AID 652054; in the data active = max response below about -50%; inconclusive = no clear call, values can overlap the other calls
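Cells plated overnight at 1500 cells/well, then exposed to library compounds with dopamine controls for 90 minutes at 37 degrees C. DiscoveRx reagent added for 30–60 minutes at room temperature; luminescence read, quantitative HTS format.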
D1 PAM = human D1 dopamine receptor positive modulation. P21728. AID 504651. 0.036% of 360,000 active. potentiation, % at 10 µM. HEK293 TREx D1 cells, calcium flux, dopamine EC20 potentiation; in the data active = potentiation above about 30%
Target sequence (P21728 whole entry, looked up): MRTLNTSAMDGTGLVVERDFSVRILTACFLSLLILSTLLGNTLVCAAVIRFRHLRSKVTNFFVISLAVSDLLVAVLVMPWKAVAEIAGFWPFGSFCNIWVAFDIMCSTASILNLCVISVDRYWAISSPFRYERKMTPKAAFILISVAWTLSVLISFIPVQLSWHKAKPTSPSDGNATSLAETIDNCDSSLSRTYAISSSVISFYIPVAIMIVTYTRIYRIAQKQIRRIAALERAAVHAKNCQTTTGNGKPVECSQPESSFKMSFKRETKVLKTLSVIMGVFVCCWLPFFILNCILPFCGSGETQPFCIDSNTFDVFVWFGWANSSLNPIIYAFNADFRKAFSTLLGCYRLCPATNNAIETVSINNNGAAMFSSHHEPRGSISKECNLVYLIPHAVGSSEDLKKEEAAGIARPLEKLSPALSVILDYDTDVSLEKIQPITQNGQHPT
D1 antagonist = blocks dopamine activation of the human D1 receptor. 3.2% of 360,000 active. activity change, negative = inhibition, % at 10 µM. HEK293 TREx D1 cells, calcium flux, dopamine EC80; active compounds read low. AID 504652; in the data active = activity change below about -30%
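Using tetracycline-induced force-coupled D1 Hek293 cells and a calcium dye, signals were followed for 180 s after compound, then for 180 s after EC80 dopamine, to detect inhibitors.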
D1 agonist = activates the human D1 dopamine receptor | 1% of 360,000 active | HEK293 T-REx D1 cells, calcium flux, agonist mode | activation, % at 2 µM | AID 504660 | P21728; in the data active = activation above about 30%
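Inducible HEK293 T-REx D1 cells, force-coupled to calcium signalling, were plated at 4000 cells/well with tetracycline and held overnight at 30 C. After no-wash calcium dye loading, compound-evoked calcium rise over 180 s flagged agonists.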
Of the large screens only hits and unclear results are named; the others gave an inactive call; ! = not confirmed by another sample.

O=C(NCc1ccccc1)c1ccc(C2SCC(=O)N2Cc2ccccc2)cc1 (stereo not drawn)	D1 agonist 34
Clc1nc(NC2CCCCC2)c2cn[nH]c2n1	none (no result: D1 PAM, D1 antagonist, D1 agonist)
COc1ccccc1Cc1c(-c2ccco2)nc2ccc(C)cn12	D3 antag -50.5 (no result: D1 PAM, D1 antagonist, D1 agonist)
COc1ccc(C)cc1S(=O)(=O)Nc1cccc(-c2ccc(N3CCCC3)nn2)c1	none (no result: D3 antag)
CN(C)c1ccc(NC(=O)CN2C(=O)c3ccccc3Sc3ccc(C(=O)N4CCCC4)cc32)cc1	none (no result: D3 antag)
COCCn1c(C)cc(C(=O)CSc2nc3ccccc3c(=O)n2Cc2ccco2)c1C	D3 ag 43
O=C(O)c1ccccc1-c1ccc(/C=c2\sc3nc4cc(Br)cnc4n3c2=O)o1	D3 antag inconclusive
CC1CCCN(CCC(=O)Nc2ccc(Br)cc2)C1 (stereo not drawn)	D3 antag -86
COc1ccc(-c2noc(CSc3nnc(-c4ccncc4)n3-c3ccc(C)c(C)c3)n2)cc1	none (no result: D3 antag)
Cc1[nH]c2ccc(F)cc2c1CCN(Cc1cccnc1)C(=S)Nc1ccc(F)cc1	D1 antagonist -37
CCN(CC)CCCNc1cc(C(F)(F)F)c(C#N)c2nc3ccccc3n12	D1 agonist 46
COc1ccc(CNc2nc3ccccc3n2CCN2CCCCC2)cc1	D3 antag -64.5 (no result: D1 antagonist)
O=[S+]([O-])(c1c(F)cccc1F)N1CCN([S+](=O)([O-])c2csc3ccccc23)CC1	none (no result: D3 ag, D3 antag)
CC(C)(C)N(Cc1cc2ccccc2[nH]c1=O)C(=O)c1cccc([N+](=O)[O-])c1	D3 ag 46.9
Cc1ccc(Cl)cc1NC(=O)c1nnn(Cc2ccccc2)c1N	none (no result: D3 antag)
COc1ccc(CCNC(=S)NC(=O)c2ccccc2)cc1C	D1 antagonist -33.1
Cc1cccc(N(C)S(=O)(=O)c2ccc(-c3cc(C)no3)s2)c1	D1 agonist 32.5!
O=C(Nc1ccon1)c1cc(-c2ccccc2)nc2ccccc12	D1 antagonist -32.2
CC1CCCN(CCC(=O)Nc2ccccc2)C1 (stereo not drawn)	none
O=C1N/C(=N\S(=O)(=O)c2ccccc2)S/C1=C\c1cc([N+](=O)[O-])ccc1O	D1 agonist 168
COc1ccc(CN2CCC(CNS(=O)(=O)c3cccc(C(F)(F)F)c3)CC2)cc1	D3 antag inconclusive, D1 agonist 35
COc1ccc(OC)c(NC(=O)C2=C(C)C(=O)OC23CCCCCC3)c1	none (no result: D3 antag)
O=C1c2cccnc2C(=O)N1Cc1ccco1	none
Cn1cnc([N+](=O)[O-])c1S(=O)(=O)Oc1ccc(Cl)cc1	D3 antag -89.5 (no result: D1 PAM, D1 antagonist, D1 agonist)
O=C(Nc1cccc(-n2cnnn2)c1)c1cc(Cl)ccc1Cl	D1 antagonist -44.1
CC(=O)c1csc(-c2ccccc2)n1	D1 antagonist -55
Cc1ccc(C(=O)N(CCc2ccccc2)Cc2ccccc2)cc1S(=O)(=O)N1CCCCC1	none
Cc1ccc(C(=O)NCCC2=CCCCC2)cc1S(=O)(=O)N1CCCCC1	none
CN1C(=O)C2(CCCCC2)C1c1ccccc1 (stereo not drawn)	D3 antag -76 (no result: D1 PAM, D1 antagonist, D1 agonist)
Cc1[nH]c(=O)[nH]c(=O)c1S(=O)(=O)Nc1ccc(Br)cc1F	none
CC(=O)N1CCC2(CC1)CC(=O)c1cc(OCC(=O)N3CCOCC3)ccc1O2	D1 antagonist -38.0
CCN(CC)S(=O)(=O)c1nnc(NC(=O)c2ccc(C)cc2)s1	none (no result: D3 antag)
Clc1cccc(OCCCCN2CCCCC2)c1	D3 antag inconclusive
CN(CC(=O)NC1CCN(Cc2ccccc2)CC1)S(=O)(=O)c1ccc(Br)s1	D3 antag -56.1
CCOc1ccc(NS(=O)(=O)c2ccc(C(=O)NCC(c3ccco3)N3CCCC3)cc2)cc1 (stereo not drawn)	D1 agonist 54 (no result: D1 PAM)
Fc1ccc(-c2onc3ccc(C4OCCO4)cc23)cc1	D1 antagonist -56
Cc1c(N=C2Nc3cccc4cccc2c34)c(=O)n(-c2ccccc2)n1C	D1 agonist 36.5
COc1cccc(CNCCCSc2nnnn2C)c1	none (no result: D3 antag)
Nc1cc2nc3ccccc3oc-2cc1=O	D3 antag inconclusive, D1 agonist 33.0
CC(C)c1nnc(NC(=O)c2cccs2)s1	D1 antagonist -52.6
O=C(NCc1cccc(C(F)(F)F)c1)c1csc([C@H]2C[C@H](O)[C@@H](CO)O2)n1	none (no result: D1 PAM, D1 antagonist, D1 agonist)
COc1ccc(OCC(=O)NNC(=S)NC(=O)C2CC2)cc1	D3 ag 31.2
O=C1CCCC(NCCCCCCNC2=C([N+](=O)[O-])C(=O)CCC2)=C1[N+](=O)[O-]	D1 antagonist -92.0
CCc1cccc(NC(=O)C2CCCN2C(=O)Nc2ccc(C)cc2)c1 (stereo not drawn)	none (no result: D1 PAM)
CCS(=O)(=O)NCCc1csc(-c2ccccc2)n1	none
CCOC(=O)CN(C(=O)CSc1nnc(C)n1-c1ccccc1)c1ccccc1	D1 antagonist -52
Nc1ncnc2nc(SCc3ccc(Cl)cc3Cl)[nH]c12	none
CCC(=O)N1CCCc2cc(S(=O)(=O)N3CCC(C(=O)NC4CCCCC4)CC3)ccc21	none (no result: D3 antag)
COC(=O)c1ccc(CN2CCCC(CO)(Cc3ccccc3F)C2)cc1 (stereo not drawn)	D3 antag -88.0
O=C(CNC(=O)c1ccc(F)cc1)N/N=C/c1cc(Br)ccc1OC(=O)/C=C/c1ccco1	D1 antagonist -45
CCc1nc2ccc(C(=O)NCc3ccc4c(c3)OCO4)cn2c1N(C)Cc1ccc(OC)cc1	D3 antag inconclusive (no result: D1 PAM, D1 antagonist, D1 agonist)
CCOC(=O)N1CCC2(CC1)C(C#N)=C(N)Oc1n[nH]c(CSc3ccc(C)cc3)c12	D1 antagonist -39.3
COc1ccc(NC(=O)CN2CCCN(S(=O)(=O)c3ccc(Br)cc3)CC2)c(OC)c1	none (no result: D3 antag)
CCC(=O)N1CCCc2cc(S(=O)(=O)N3CCC(C(=O)NCc4ccc(F)cc4)CC3)ccc21	none (no result: D3 antag)
Cc1ccc(C(=O)NCCCNc2ccccc2[N+](=O)[O-])cc1	D1 antagonist -44
CCOC(=O)N1CCC(c2cc(=O)n3[nH]cc(C(=O)OC)c3n2)CC1	none
CC(C)Cc1cc(CN2CCCC(CO)(Cc3cccc(Cl)c3)C2)[nH]n1 (stereo not drawn)	D3 antag -67.0
Cc1ccc(SCc2ccc(C(=O)Nc3nccs3)o2)cc1	none
